# The list is not random: actives were taken first. Their share in the collection is about 9.3%.
# NPC1 prom act: qHTS Assay for NPC1 Promoter Activators; Huh7 NPC1 promoter luciferase reporter, 24 h; Potency, µM (highest dose often 9.22 µM), for inactives: top-dose activation, actives largely listed as activators; actives 2.4% (n = 320,000); AID 485313, 2010; further: % of control where 0% means no effect; nearly all actives have a fitted effect of over 60% in size
#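 Cells: Huh7 expressing luciferase under the NPC1 promoter, 1500/well. Seeded 2 h, compound added, incubated 24 h at 37 °C. Luciferase reagent, 10 min ambient, then luminescence.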
# Rab9 prom act: qHTS Assay for Rab9 Promoter Activators; AID 485297, 2010; Huh7 Rab9 promoter-luciferase reporter, luminescence, 24 h; Potency, µM (doses to about 9.22 µM), for the others: at the top dose activation, negative = inhibition, actives largely listed as activators; actives 2.8% (n = 320,000); further: % of control where 0% means no effect; nearly all actives have a fitted effect of over 60% in size
#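 Huh7 cells stably carrying a Rab9 promoter-luciferase reporter, 1500 cells per well in OP-MEM I with 10% FBS, treated with compound 24 hours at 37C. Luciferase activity read by luminescence after 10 minutes with Amplite reagent.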
# FLuc modulator: qHTS profiling assay for firefly luciferase inhibitor/activator using purifed enzyme and Km concentrations of substrates (counterscreen for miR-21 project). Potency, µM (titrated, usually from 57.5 µM), for inactives: at the top dose activity change, negative = inhibition, actives largely listed as inhibitors. Luciferin 4-monooxygenase (Photinus pyralis), P08659. purified FLuc, Km substrates, luminescence inhibition. AID 588342, 2011. actives 6.9% (n = 360,000);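 further: plate controls were vehicle for no effect and reference inhibitor for full effect; nearly all actives have a fitted effect of over 55% in size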
# Target sequence (P08659 whole entry, looked up): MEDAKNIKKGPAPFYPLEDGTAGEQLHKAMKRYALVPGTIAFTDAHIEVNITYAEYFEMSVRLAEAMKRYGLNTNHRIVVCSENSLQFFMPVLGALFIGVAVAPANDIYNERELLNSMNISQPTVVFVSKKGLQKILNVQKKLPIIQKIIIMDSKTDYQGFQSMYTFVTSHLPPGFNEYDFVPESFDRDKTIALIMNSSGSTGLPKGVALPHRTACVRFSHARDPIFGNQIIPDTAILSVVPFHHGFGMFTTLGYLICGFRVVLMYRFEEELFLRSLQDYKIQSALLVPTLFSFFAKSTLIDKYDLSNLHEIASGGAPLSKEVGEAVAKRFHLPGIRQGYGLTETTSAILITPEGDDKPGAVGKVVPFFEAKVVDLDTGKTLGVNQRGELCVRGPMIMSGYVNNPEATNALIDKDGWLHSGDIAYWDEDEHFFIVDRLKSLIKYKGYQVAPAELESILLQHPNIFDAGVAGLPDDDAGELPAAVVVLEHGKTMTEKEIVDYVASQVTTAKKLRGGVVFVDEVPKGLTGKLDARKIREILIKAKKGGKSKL
#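 Purified P. pyralis luciferase (10nM final) with 10uM D-luciferin and 10uM ATP (Km levels) in 50mM Tris acetate pH 7.5, 10mM Mg acetate, 0.01% Tween-20, 0.05% BSA; qHTS 6-point titration, ~60 µM downward; luminescence read.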
# SMN2 splice up: qHTS Assay for Enhancers of SMN2 Splice Variant Expression; HEK293 SMN2-luciferase splicing reporter, luminescence, 30-36 h; Potency, µM (highest dose often 46.1 µM), inactives show at the top dose activity change, positive = activation, hits mostly activators; actives 2.8% (n = 210,000); further: % of control where 0% means no effect; nearly all actives have a fitted effect of over 55% in size
#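 HEK293 cells carry an SMN2 minigene-luciferase reporter in which exon 7 inclusion puts luciferase in frame. Cells were seeded at 2000 cells/well, attached for 10-12 hours, then exposed to compounds for 30-36 hours at 37C before ONE-Glo luminescence.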
# ELG1 genotoxic: qHTS screen for small molecules that induce genotoxicity in human embryonic kidney (HEK293T) cells expressing luciferase-tagged ELG1 | HEK293T ELG1-luciferase reporter, luminescence, 16 h | Potency, µM (doses to about 46 µM), for inactives: top-dose activity change, positive = activation, usual class: activators | AID 504466, 2011 | actives 1.3% (n = 330,000); further: % of control where 0% means no effect; nearly all actives have a fitted effect of over 60% in size
#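 Genotoxicity was scored as increased ELG1-luciferase reporter signal, measured by ONE-Glo luminescence (30 min, room temperature). Compound or vehicle exposure of the HEK293T reporter cells lasted 16 hr at 37°C.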
# ELG1 DNA repair: qHTS screen for small molecules that inhibit ELG1-dependent DNA repair in human embryonic kidney (HEK293T) cells expressing luciferase-tagged ELG1. HEK293T ELG1-luciferase reporter, luminescence, 16 h; DNA damage induced by 5-fluorouridine. Potency, µM (highest dose often 46.1 µM), inactives show at the top dose activity change, negative = inhibition, usual class: inhibitors. actives 2.3% (n = 330,000). AID 504467, 2011; further: on the % scale 0 is the no-effect control and ±100 the full control effect; nearly all actives have a fitted effect of over 55% in size
#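 HEK293T cells expressing luciferase-tagged ELG1 (2,000/well) received 5-Fluorouridine plus compound or DMSO for 16 hr at 37 °C. Luciferase was read by ONE-Glo luminescence after 30 min at room temperature.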
# An asterisk follows results filed as active; u = inconclusive; x = no result shown; [ ] = remark or other dose. The call rests on the fitted dose curve; in most records, active means well fitted curve in the direction sought with a large enough effect; inconclusive means small, poorly fitted or top-dose-only effect, or another doubt; inactive means no such curve, though single readings can be large; an effect the other way counts as inactive or inconclusive. Potency means the concentration at half of the fitted maximal effect.
SMILES,NPC1 prom act,Rab9 prom act,FLuc modulator,SMN2 splice up,ELG1 genotoxic,ELG1 DNA repair
COc1cc(OC)cc(-c2nc(-c3ccccc3OC)no2)c1,9.1%,20.8%,-14.8%,14.1%,8.4%,7.7%
CC(C)(Oc1ccc(Cl)cc1)C(=O)O/N=C(\N)c1ccncc1,1.2%,-0.4%,-0.8%,x,0.1%,14.2%
CCN1CCCC1CNC(=S)Nc1ccc(C(C)=O)cc1 (centres undefined),-2.5%,13.4%,2.8%,7.0%,4.6%,-4.5%
Cc1ccc(C2=N/C(=C\c3cccc(F)c3)C(=O)O2)cc1,2.4%,1.3%,3.01µM*,x,-0.1%,-4.3%
O=c1oc2ccccc2cc1-c1nc(-c2cccs2)no1,x,x,0.601µM*,x,x,x
Cn1cc(Br)c(C(=O)Nc2ncc(Br)s2)n1,3.55µM*,2.51µM*,-16.0%,4.47µM*,u,u
CCN(CC)S(=O)(=O)c1ccc(NC2c3ccccc3C(=O)N2Cc2ccc3c(c2)OCO3)cc1 (centres undefined),0.4%,1.2%,5.3%,-8.5%,-8.4%,u
O=C(O)CCCC(=O)Nc1ccc(C(=O)NCc2cccnc2)cc1,0.3%,1.2%,6.1%,-3.0%,-1.1%,0.0%
Cc1ccc2cc(CCNC(=O)c3cccc([N+](=O)[O-])c3)c(=O)[nH]c2c1C,1.5%,-3.9%,-6.9%,-35.1%,-5.8%,18.4µM*
O=C(N/N=C/c1cc(Cl)ccc1O)c1ccccc1Br,-24.6%,-23.9%,u,x,15.9%,u
O=C(Nc1cccc(S(=O)(=O)N2CCOCC2)c1)c1cc2ccccc2o1,0.7%,1.1%,16.9µM*,x,-8.2%,21.2%
CCC(O)(C(=O)Nc1ccccc1C(F)(F)F)c1ccccc1OC (centres undefined),-2.8%,-10.7%,-3.2%,x,-0.2%,-4.3%
O=C(Oc1c(CN2CCOCC2)cc(Cl)c2cccnc12)c1ccccc1Br,0.7%,-27.5%,1.7%,x,-10.1%,8.2µM*
CCOc1nc(C)ccc1-c1noc(-c2ccccc2OC)n1,9.4%,6.6%,23.9µM*,-7.8%,2.0%,u
Cc1ccc(C(=O)N(Cc2nnc(-c3ccc(Cl)cc3)o2)C2CC2)o1,0.6%,-4.7%,-26.5%,x,1.1%,u
CC(=O)N1CCN(c2nc3ccc(Br)cc3s2)CC1,3.16µM*,u,15.1µM*,x,u,u
CC(=O)Nc1ccc(/C=N/NC(=O)c2cc(-c3ccco3)nc3ccccc23)cc1,2.7%,3.1%,2.13µM*,x,3.2%,-13.9%
O=C(CNC(=O)c1ccco1)OCc1c(F)cccc1Cl,1.3%,-8.5%,15.1µM*,18.8%,3.9%,3.1%
CC(=O)Oc1cccc(/C=C2\C=C(c3ccc(C)cc3)OC2=O)c1,-2.2%,-0.9%,2.69µM*,-3.0%,-4.2%,-10.8%
Cc1cccc2cc(CN(CCCO)C(=O)Nc3ccccc3Cl)c(=O)[nH]c12,1.8%,-2.9%,1.8%[2.3 µM],19.7%,-4.8%,u
Cc1c(C)c2ccc(OCC(=O)N3CCN(c4ccccc4)CC3)cc2oc1=O,3.2%,0.9%,u,x,-2.9%,-2.9%
COC(=O)CSc1nc2cc(OC)ccc2cc1C#N,1.41µM*,1.41µM*,9.53µM*,x,1.46µM*,u
Cc1ccccc1C(=O)N/N=C/c1ccccn1,3.16µM*,3.98µM*,8.49µM*,11.2µM*,25.9µM*,u
O=C(Nc1cccc(Cl)c1Cl)C1CC(=O)N(c2ccc(Br)cc2)C1 (centres undefined),-18.5%,-19.1%,1.6%,-52.4%,11.2%,-29.2%
COc1ccc(-n2nc(C(=O)NCC(=O)N3CCC(C)CC3)c3ccccc3c2=O)c(OC)c1,u,u,1.51µM*,x,u,u
SMILES,NPC1 prom act,Rab9 prom act,FLuc modulator,SMN2 splice up,ELG1 genotoxic,ELG1 DNA repair
O=C(NCC1CCCO1)c1sc2cc(Cl)ccc2c1Cl (centres undefined),3.16µM*,2µM*,10.7µM*,12.6µM*,u,u
COc1ccc(Cn2c(C3CC3)nc3ccc(NC(=O)c4cccnc4)cc3c2=O)cc1,-2.3%,u,u,x,-2.3%,-22.5%
CCOc1ccccc1NC(=O)Nc1ccccn1,14.0%,0.8%,-18.6%,x,-1.7%,3.2%
CCN(C(=O)COC(=O)CNC(=O)c1sc2ccccc2c1Cl)C1CCCCC1,-3.6%,3.3%,12µM*,x,2.3%,14.2%
Cc1sc2nc(CN(Cc3cccs3)C(=O)NC3CCCCC3)[nH]c(=O)c2c1C,3.5%,-2.0%,-1.9%,x,-21.2%,9.2µM*
O=C(c1cccs1)N(Cc1cc2ccccc2[nH]c1=O)c1ccccc1,-5.0%,-1.0%,1.8%,-45.3%,-5.1%,-3.4%
O=c1c(Cl)c2oc3ccccc3nc-2c2ccccc12,22.2%,27.8%,-2.7%,x,0.1%,6.4%
C=CCOC(=O)C1=C[C@H](c2coc3ccccc3c2=O)C[C@H](OCc2ccc(CO)cc2)O1,3.5%,3.3%,0.2%,x,-7.1%,8.2µM*
COc1ccc(-c2noc(-c3ccoc3C)n2)cc1OC,-3.4%,0.6%,1.3%,x,2.5%,3.9%
COc1ccc(NC(=O)COC(=O)c2c3c(nc4ccccc24)CCCC3)cc1,3.8%,-4.1%,u,-29.3%,4.6%,16.4µM*
CNc1nn(-c2cccc(Cl)c2)nc1N,u,u,23.9µM*,u,11.2µM*,u
CCCCc1nn2c(=O)cc(CN(CC)c3ccccc3)nc2s1,x,x,-12.5%,x,x,x
COCCNC(=O)Cn1cnc2c(cnn2-c2ccc(C)cc2)c1=O,-4.7%,4.9%,2.1%,x,0.2%,6.0%
COCc1cc(C)nc2sc3c(=O)n(-c4ccccc4C(F)(F)F)nnc3c12,x,x,-0.2%,x,x,x
CCN(C(=O)c1cc2cc3ccc(C)cc3nc2o1)c1ccc(OC)cc1,1.5%,-3.5%,u,-35.2%,14.5%,-18.0%
C/C=C/Cn1cccc(C(=O)Nc2ccc(OC)cc2)c1=O,u,u,23.9µM*,-20.8%,7.8%,-1.0%
CCN(CC)c1ccc2cc(-c3nc(-c4ccccc4)no3)c(=O)oc2c1,x,x,6.01µM*,x,x,x
CCOC(=O)CNC(=O)c1cc2c(=O)n(CC)c3ccccc3c2s1,x,x,3.7%,7.7%,x,x
COCCn1c(SCc2nc3ccccc3s2)nc2ccccc21,u,3.55µM*,12µM*,10.2%,u,u

# Assay outcomes from PubChem BioAssay.
